Data taken from PubChem BioAssay AID651640 (Broad Institute, 2012).
Where “and” joins values, the source holds several entries; their conditions need not be identical. Equal values may be shown once. Among all 350,000 compounds or so, about 6,000 (1.7%) were called active. About 5% were inconclusive and are not listed. No stated cut-off is given here; in the data, active means CPE inhibition above about 20% (passing the limit was not always enough); inconclusive means no clear call, values can overlap the other calls; tested in BHK-21 cells. Many of the other results were omitted from the sample, so actives are more common in it than they were. More than one record can exist for a structure, and the calls need not agree.

Assay: protection of cells from dengue 2 killing – plate reader, single concentration, primary screen (AID 651640);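 further: 0% = median of neutral control wells and 100% = median of positive control wells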
Details: DENV2-infected cells, cytopathic effect rescue, at 9.99 µM, stronger effect = higher value

Row | SMILES | CPE inhibition
1 | Cc1ccc(-c2cc(=O)c3ccc(F)cc3[nH]2)cc1 | 25% (active)
2 | C[C@@H]1CCCCO[C@@H](CN(C)C(=O)C2CCCCC2)[C@H](C)CN([C@H](C)CO)C(=O)c2cc(NC(=O)Cc3ccccc3)ccc2O1 | -2.34% (inactive)
3 | CC(=O)NC(Cc1c[nH]c2ccccc12)C(=O)NCCc1ccccc1 (stereo not drawn) | -3% (inactive)
4 | O=S(=O)(NC[C@H]1[C@H](c2ccccc2)[C@H](CO)N1CC1CC1)c1ccccc1 | 16.5% (inactive)
5 | COC(=O)C[C@@H]1CC[C@@H]2[C@H](COc3ccc(NS(=O)(=O)c4ccccc4F)cc3C(=O)N2C)O1 | 1.86% (inactive)
6 | C/C=C/c1ccc2c(c1)O[C@@H](CN(C)C(=O)Cc1ccccn1)[C@@H](C)CN([C@H](C)CO)S2(=O)=O | 3.81% (inactive)
7 | CN(C)CC#Cc1ccc([C@H]2[C@H]3CN(C(=O)c4cccc(F)c4)CC(=O)N3[C@H]2CO)cc1 | 0.131% (inactive)
8 | O=S(=O)(c1ccccc1)N1CC[C@@H]2[C@@H](CO)Nc3ccc(C#Cc4cccc(F)c4)cc3[C@@H]21 | 1.91% (inactive)
9 | CC(=O)N(C)C[C@@H]1Oc2ncc(C#CCc3ccccc3)cc2C(=O)N([C@H](C)CO)C[C@H]1C | 13.5% (inactive)
10 | N#Cc1cccc(-c2ccc([C@H]3[C@@H](CO)N4CCCCN(C(=O)Nc5ccccc5)C[C@H]34)cc2)c1 | -9.56% (inactive)
11 | COc1ccc(CCNC(=S)N2CCN(S(=O)(=O)c3ccc(Cl)cc3)CC2)cc1 | 0.363% (inactive)
12 | COc1ccc(-c2cc(NC=O)c3ncc(-c4cc(OC)c(OC)c(OC)c4)n3c2)c(OC)c1 | 42.3% (active)
13 | COc1cccc(NC(=O)CN(C)C(=O)/C=C/c2cn(-c3ccccc3)nc2-c2cccs2)c1 | -12.9% (inactive)
14 | CCCC#Cc1ccc([C@@H]2[C@@H](CO)N3C(=O)CN(C(=O)c4ccncc4)C[C@@H]23)cc1 | 0.156% (inactive)
15 | C[C@@H]1CN([C@H](C)CO)S(=O)(=O)c2ccc(Br)cc2O[C@@H]1CN(C)Cc1cncnc1 | 19.1% (inactive)
16 | Cc1ccc(-c2ccc([C@H]3[C@H](CO)N4CCCCN(Cc5cncnc5)C[C@@H]34)cc2)cc1 | -2.12% (inactive)
17 | CCCNC(=O)[C@@H]1[C@@H](CO)[C@@H]2Cn3c(cccc3=O)[C@H]1N2C(=O)C1CC1 | -2.53% (inactive)
18 | COC(=O)[C@@H]1[C@@H](CO)[C@@H]2Cn3c(ccc(-c4ccccc4F)c3=O)[C@@H]2N1CC1CCOCC1 | -7.38% (inactive)
19 | Cc1noc(C)c1NC(=O)N(C)C[C@@H]1Oc2ccc(NC(=O)Nc3ccc4c(c3)OCO4)cc2CC(=O)N([C@H](C)CO)C[C@H]1C | 9.34% (inactive)
20 | Cc1noc(C)c1S(=O)(=O)N(C)C[C@@H]1OCCCC[C@H](C)Oc2ccc(NC(=O)CCC(F)(F)F)cc2C(=O)N([C@H](C)CO)C[C@H]1C | 18.7% (inactive)
21 | C[C@@H]1CN([C@@H](C)CO)C(=O)c2cccc(NC(=O)Nc3ccc4c(c3)OCO4)c2O[C@@H]1CN(C)C(=O)Nc1ccc(F)cc1 | 16.1% (inactive)

Row | SMILES | CPE inhibition
22 | CN(C)CC(=O)N[C@H]1CC[C@H](CCNC(=O)Nc2ccc(F)cc2)O[C@H]1CO | 6.32% (inactive)
23 | O=C(c1cccnc1)N(c1cc2sc(=O)oc2c2ccccc12)S(=O)(=O)c1ccccc1 | -6.54% (inactive)
24 | C[C@@H](O)C#Cc1ccc([C@@H]2[C@@H](CO)N3CCCCN(C(=O)c4ccc(F)cc4)C[C@@H]23)cc1 | 2.55% (inactive)
25 | CO[C@H]1CN(C)C(=O)c2ccc(NC(=O)C3CC3)cc2OC[C@@H](C)N(C(=O)CN2CCOCC2)C[C@H]1C | 41.3% (active)
26 | CCC(=O)N(C)C[C@@H]1Oc2cc(C#C[C@H](C)O)ccc2S(=O)(=O)N([C@H](C)CO)C[C@@H]1C | 8.89% (inactive)
27 | C[C@@H]1CN([C@@H](C)CO)C(=O)c2cc(N(C)C)ccc2O[C@@H](C)CCCCO[C@@H]1CN(C)C(=O)CCC(F)(F)F | 5.58% (inactive)
28 | Cc1ccc(S(=O)(=O)N(C)C[C@@H]2OCCCC[C@H](C)Oc3ccc(NS(=O)(=O)c4cn(C)cn4)cc3C(=O)N([C@H](C)CO)C[C@@H]2C)cc1 | -2.41% (inactive)
29 | COCCn1c(SCC(=O)Nc2cc(Cl)ccc2OC)nc2c(c1=O)SC(C)C2 (stereo not drawn) | 1.59% (inactive)
30 | COc1ccccc1CNC(=O)C[C@H]1CC[C@@H]2[C@H](COC[C@H](O)CN2Cc2ccccc2)O1 | -0.546% (inactive)
31 | CCC(=O)Nc1ccc2c(c1)C(=O)N(C)C[C@H](OC)[C@H](C)CN(C(=O)c1ccccc1F)[C@@H](C)CO2 | 23.7% (active)
32 | C[C@@H]1CCCCO[C@H](CN(C)Cc2ccc3c(c2)OCO3)[C@H](C)CN([C@@H](C)CO)C(=O)c2cc(NS(=O)(=O)c3cccs3)ccc2O1 | -2.06% (inactive) and 0.641% (inactive)
33 | CCC(=O)N1C[C@@H](O)COC[C@H]2O[C@H](CC(=O)NCC3CCCCC3)CC[C@@H]21 | -3.58% (inactive)
34 | Cc1cnc(CN(C)C(=O)CC2C(=O)NCCN2Cc2cccc(F)c2F)[nH]1 (stereo not drawn) | 20.8% (active)
35 | CN1c2ccc(Br)cc2[C@@H]2[C@@H](CCN2C(=O)C2CCCC2)[C@H]1CO | 99.1% (active)
36 | CCOC(=O)[C@H]1[C@H]2COc3cc(OC)ccc3[C@@H]2N2C(=O)CN(Cc3ccc(Cl)cc3)C(=O)[C@@]12C | -5.6% (inactive)
37 | CS(=O)(=O)N1[C@H](C#N)[C@H](c2ccc(C#CC3CC3)cc2)[C@H]1CO | 4.72% (inactive)
38 | C[C@H](CO)N1C[C@H](C)[C@H](CN(C)C)Oc2ncc(C#Cc3ccc(F)cc3)cc2C1=O | -5.08% (inactive) and 2.36% (inactive)
39 | COCC(=O)N(C)C[C@H]1Oc2cc(Br)ccc2S(=O)(=O)N([C@H](C)CO)C[C@H]1C | 21.7% (inactive) and 31.3% (active)
40 | CC(C)c1nc(CNC(=O)CC2C(=O)NCCN2Cc2cccc(F)c2F)cs1 (stereo not drawn) | -4.34% (inactive)
41 | COC(=O)C[C@H]1CC[C@H]2[C@@H](COc3ccc(NC(=O)C4CC4)cc3C(=O)N2C)O1 | -4.57% (inactive)
42 | N#Cc1cccc(-c2ccc([C@H]3[C@@H](CO)N[C@@H]3CNC(=O)C3CCC3)cc2)c1 | -1.99% (inactive)

Row | SMILES | CPE inhibition
43 | C[C@@H]1CCCCO[C@@H](CN(C)C(=O)C2CCCCC2)[C@@H](C)CN([C@H](C)CO)C(=O)c2cc(NC(=O)c3ccccc3)ccc2O1 | 17.1% (inactive)
44 | Cc1ccc(-c2ccc(CN3C(C)C(=O)N(Cc4cn(CCC5OCCCO5)nn4)CCS3(=O)=O)cc2)cc1 (stereo not drawn) | 86.5% (active)
45 | C[C@@H]1CCCCO[C@@H](CN(C)S(=O)(=O)c2cccs2)[C@@H](C)CN([C@H](C)CO)C(=O)c2cc(NC(=O)Nc3ccc4c(c3)OCO4)ccc2O1 | -1.49% (inactive)
46 | O=S(=O)(c1ccccc1F)N1[C@@H]2CNC[C@H]1C2c1ccc(-c2cncnc2)cc1 (stereo partly drawn) | -1.33% (inactive)
47 | O=C(C[C@H]1C=C[C@@H](NC(=O)Nc2cc(F)ccc2F)[C@H](CO)O1)NCCCN1CCOCC1 | -8.14% (inactive)
48 | COc1ccc(-c2ccc([C@@H]3[C@@H](C#N)N(C(=O)C4CCC4)[C@@H]3CO)cc2)cc1 | -14% (inactive)
49 | Cc1ccc(S(=O)(=O)Nc2cccc3c2O[C@H](CN(C)CC2CCCCC2)[C@H](C)CN([C@H](C)CO)C3=O)cc1 | -0.201% (inactive)
50 | CN1c2ccc(Br)cc2[C@@H]2[C@@H](CCN2C(=O)Cc2ccccc2)[C@@H]1CO | 0.742% (inactive)
51 | O=C(C1CCC1)N1C[C@@H]2N[C@H](C1)C2c1ccc(-c2cncnc2)cc1 (stereo partly drawn) | 10.6% (inactive)
52 | CN(C)C(=O)C[C@@H]1C=C[C@H](NC(=O)Nc2cccc(F)c2)[C@H](CO)O1 | -10% (inactive)
53 | COc1ccccc1C(=O)Nc1ccc(Nc2ccccc2)cc1 | 1.78% (inactive)
54 | O=S(=O)(c1ccc(F)cc1)N1CCCCN2[C@H](CO)[C@@H](c3ccc(C#CC4CCCC4)cc3)[C@H]2C1 | -3.13% (inactive)
55 | CC1(C)S[C@@H]2[C@H](NC(=O)COc3ccccc3)C(=O)N2C1C(=O)OCc1ccccc1 (stereo partly drawn) | 9.26% (inactive)
56 | O=C(C[C@@H]1CC[C@H](NS(=O)(=O)c2cccc(F)c2)[C@H](CO)O1)N1CCCCC1 | -2.32% (inactive)
57 | COc1ccc(S(=O)(=O)N(C)C[C@H]2Oc3ccc(NC(=O)CCC(F)(F)F)cc3CC(=O)N([C@H](C)CO)C[C@@H]2C)cc1 | 15.8% (inactive)
58 | COCC(=O)N1CC2(C1)[C@@H](c1ccc(-c3cccc(F)c3)cc1)[C@@H](CO)N2C(=O)COC | -4.52% (inactive)
59 | N#Cc1c(-c2ccccc2)nc(SCc2cccc(C(F)(F)F)c2)[nH]c1=O | -3.77% (inactive)
60 | C[C@@H]1CN([C@H](C)CO)S(=O)(=O)c2ccc(C#CCC3CCCC3)cc2O[C@H]1CN(C)Cc1ccc(C(=O)O)cc1 | 41.8% (active)
61 | CCC(=O)N1[C@@H](CO)[C@@H]2c3ccccc3N(C(=O)c3ccccc3F)C[C@@H]21 | 26.9% (active)
62 | C/C=C/c1ccc([C@@H]2[C@@H](CO)N(CC3CCCC3)C23CN(S(=O)(=O)CC)C3)cc1 | -5.75% (inactive)
63 | C[C@H]1CN([C@@H](C)CO)C(=O)Cc2cc(NC(=O)Nc3cccc4ccccc34)ccc2O[C@@H]1CN(C)C | 25.6% (active)
